Screens (PubChem BioAssay)
Most compounds without a hit are left out; they make up all but 4.7% or so of the library.
D1 antag: Antagonist of Human D 1 Dopamine Receptor: qHTS; activity change, negative = inhibition, % at 10 µM; 360,000 compounds, 3.2% hits; AID 504652, 2011; HEK293 TREx D1 cells, calcium flux, dopamine EC80; active compounds read low; in the data active = activity change below about -30%
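After overnight tetracycline induction at 30 C, force-coupled D1 HEK293 cells took up a no-wash calcium dye at room temperature. Compounds were added and monitored 180 s, and the response to EC80 dopamine was then recorded.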
TRHR PAM: qHTS for Small Molecule Agonists and Allosteric Enhancers of Human TRH Receptor: Primary Screen for Enhancers; enhancement, % at 2 µM; 360,000 compounds, 0.66% hits; TRHR cells, fluo-8 calcium fluorescence, EC20 TRH enhancement; AID 493056, 2011; Thyrotropin-releasing hormone receptor (Homo sapiens), P34981; in the data active = enhancement above about 30%
Target sequence (P34981 whole entry, looked up): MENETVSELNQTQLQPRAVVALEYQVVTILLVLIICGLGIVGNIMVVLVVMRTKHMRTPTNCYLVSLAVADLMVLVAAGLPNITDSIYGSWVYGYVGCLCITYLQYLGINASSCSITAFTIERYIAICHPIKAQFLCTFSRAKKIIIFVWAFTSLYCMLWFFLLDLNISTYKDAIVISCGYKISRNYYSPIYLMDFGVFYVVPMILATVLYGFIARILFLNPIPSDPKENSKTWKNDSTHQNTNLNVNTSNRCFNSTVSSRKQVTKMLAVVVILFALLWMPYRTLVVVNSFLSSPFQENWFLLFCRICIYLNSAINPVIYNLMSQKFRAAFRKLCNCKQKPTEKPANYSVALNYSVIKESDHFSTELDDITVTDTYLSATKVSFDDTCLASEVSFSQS
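TRHR-expressing cells loaded with fluo-8 calcium dye were read kinetically (ex 480/em 530) during compound addition, then stimulated with an EC20 of TRH (10 nM final). Enhancement of the Gq-mediated intracellular calcium response was scored.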
D1 PAM: Potentiators of Human D1 Dopamine Receptor: qHTS. D(1A) dopamine receptor (Homo sapiens), P21728. AID 504651, 2011. 360,000 compounds, 0.036% hits. HEK293 TREx D1 cells, calcium flux, dopamine EC20 potentiation. potentiation, % at 10 µM; in the data active = potentiation above about 30%
TRHR agonist: qHTS for Small Molecule Agonists and Allosteric Enhancers of Human TRH Receptor: Primary Screen for Agonists. TRHR cells, calcium flux fluo-8, FDSS agonist mode. activation, % at 2 µM. 360,000 compounds, 0.18% hits. AID 493084, 2011
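In this calcium-flux screen, cells bearing human TRHR are dye-loaded with fluo-8, baselined for 10 cycles, then exposed to library compounds; positive kinetic calcium responses during the agonist phase mark hits, with TRH as control.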
D1 agonist: Allosteric Agonists of the Human D1 Dopamine Receptor: qHTS | 360,000 compounds, 1% hits | activation, % at 2 µM | D(1A) dopamine receptor (Homo sapiens), P21728 | AID 504660, 2011 | HEK293 T-REx D1 cells, calcium flux, agonist mode
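Inducible HEK293 T-REx D1 cells, force-coupled to calcium signalling, were plated at 4000 cells/well with tetracycline and held overnight at 30 C. After no-wash calcium dye loading, compound-evoked calcium rise over 180 s flagged agonists.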
A number is an active result; – = inactive; · = no result shown; ! = a repeat was not active. Rule as the data show it, unless noted: active = activation above about 30%; inactive = the rest.

SMILES	D1 antag	TRHR PAM	D1 PAM	TRHR agonist	D1 agonist
O=c1oc2ccccc2cc1-c1ccc(O)cc1O	-31.5	–	–	–	–
Clc1ccc(OCCOCCN2CCCCC2)c(Br)c1	-45.1	–	–	–	–
COCCCNC(=O)c1ccc(Cn2c(SCc3ccc(F)cc3)nc3cccnc32)cc1	–	–	–	–	–
CC(=O)c1ccc(NC(=O)C2=CC(c3ccc4c(c3)OCO4)=NS(=O)(=O)N2C)cc1	–	–	–	–	33!
COc1cc2nc(SCC(=O)Nc3c(C)cc(C)cc3C)n3nc(CCn4c(C)nc5ccccc54)nc3c2cc1OC	–	–	–	–	–
OCCN1CCN(C2Cc3cc(Cl)ccc3Sc3ccc(Cl)cc32)CC1 (stereo unspecified) (tested in a mixture with another compound)	-86	–	–	–	–
COC(=O)c1ccccc1NC(=O)CN1CCC(n2nnc3cc(F)ccc32)CC1	–	–	–	–	–
Cc1ccc(C)c(N2CCN(S(=O)(=O)c3ccc4c(c3)CCN4C(=O)CCC(=O)O)CC2)c1	-34	–	·	–	–
Cc1ccc(/C=C2\SC(=S)N(CCC(=O)NCCCN3CCOCC3)C2=O)cc1	–	–	·	–	–
O=C(CCN1C(=O)CSc2ccccc21)Nc1ccc(OC(F)(F)F)cc1	·	33	–	–	–
O=c1[nH]cnc2sc3c(c12)CCC3	–	33.2	–	–	–
Cc1ccc(C)c(S(=O)(=O)N2CCN(C(=O)C3CCN(c4ncnc5sc(C)c(C)c45)CC3)CC2)c1	–	34	–	–	–
COc1ccc(N2CCN(CC(=O)Nc3nc(C)cs3)CC2)cc1	-41	–	–	–	–
CC(C(=O)Nc1ccc2c(c1)OCCO2)N1Cc2ccccc2C1=O (stereo unspecified)	–	–	–	–	–
COCCNC(=O)c1ccc2nc(CCc3ccccc3)oc2c1	-36	–	–	–	–
Cc1ccc(S(=O)(=O)N(C)C)cc1NC(=O)CSc1nnc(C2CC2)n1C1CC1	-68	–	–	–	–
O=C(CCCc1cccs1)N1CCN(S(=O)(=O)c2ccccc2Br)CC1	-31	–	–	–	–
CCCN(CCC)C(=O)Cn1c(=O)n(-c2ccc(C)cc2)c(=O)c2ccc(C(=O)NCc3ccccc3Cl)cc21	-66	–	–	–	–
CC(=O)c1ccc(-c2ccc(C(=O)N(C)c3c(N)n(Cc4ccccc4)c(=O)[nH]c3=O)o2)cc1	–	–	–	–	–
CCNc1nc(Oc2ccc(C(=O)OC)cc2)nc(N(C)C)n1	-31	–	–	–	–
COc1ccccc1C1=CC(=O)C[C@H](c2ccc(Cl)cc2)C1	-36	–	–	–	–
Cc1ccc(NC(=O)c2c(F)cccc2Cl)cc1NS(C)(=O)=O	–	38	–	–	–
CCC(NC(=O)c1ccccc1NC(=O)c1ccccc1)C(=O)OC (stereo unspecified)	–	–	–	–	–
O=C(COc1ccc(Cl)cc1)OCC(=O)N1CCCC1	–	–	–	–	–
Cc1nc2ccccn2c(=O)c1NC(=O)c1cccc(F)c1	–	–	–	–	–
SMILES	D1 antag	TRHR PAM	D1 PAM	TRHR agonist	D1 agonist
COc1ccc(-c2cc(C(F)(F)F)nc(-n3nc(C(F)(F)F)cc3C)n2)cc1	–	–	–	–	–
CCOc1ccc(NC(=O)Cn2c(=O)n(CCCCC(=O)NCCc3ccc(Cl)cc3)c(=O)c3ccccc32)cc1	–	–	–	–	–
CCOC(=O)CSc1nc2ccccc2c(=O)n1-c1cccc(C)c1	–	–	–	–	–
N#Cc1cc2c(nc1SCc1ccccc1)CCCCC2	–	–	–	–	–
Cc1cc(C(=O)Nc2c(C)nn(Cc3ccc(F)cc3)c2C)on1	–	–	·	–	–
CCc1cccc(C)c1NC(=O)Cn1ccn(Cc2ccc(Cl)cc2)c(=O)c1=O	–	–	–	–	–
Cc1ccc(Cn2c(SCCN3CCCCC3)nc3c2c(=O)[nH]c(=O)n3C)cc1	-43.1	–	–	–	–
N#Cc1c(F)cccc1N1CCN(Cc2ccc3c(c2)OCO3)CC1	-37.1	–	·	–	–
COc1cc2c(cc1OC)C1CC(=O)C(CC(C)C)CN1CC2 (stereo unspecified)	–	–	–	–	–
CC1c2cc3c(cc2CCN1C(=O)c1cccc(Cl)c1)OCCCO3 (stereo unspecified)	–	–	–	–	–
CCc1ccc2oc(-c3cccc(NC(=O)c4ccc(N5CCC(C)CC5)c([N+](=O)[O-])c4)c3)nc2c1	–	–	–	–	–
CCN(CC)C(=O)C1CCCN(c2ccccc2[N+](=O)[O-])C1 (stereo unspecified)	–	37.3	–	–	–
CCN(CC)S(=O)(=O)c1nnc(NC(=O)COc2ccc(Cl)cc2)s1	–	–	–	–	–
COc1ccccc1NC(=O)CCN1C(=O)C2C3CCC(C3)C2C1=O (stereo unspecified)	-78	–	–	–	–
Cc1ccc(S(=O)(=O)Nc2ccc3c(c2)c(C(=O)OC(C)C)c(C)n3S(=O)(=O)c2ccc(C)cc2)cc1	–	–	–	–	–
O=C(CSc1nc(-c2ccccc2)ns1)N1CCOCC1	–	–	–	–	–
Cc1ccc(CN2C(=O)c3oc4ccc(C)cc4c(=O)c3C2c2ccc(O)cc2)cc1 (stereo unspecified)	–	–	–	–	–
Cc1cc2oc(C(=O)Nc3cccc(-c4nc5ccccc5o4)c3)c(C)c2cc1C	–	–	–	–	53.9
Cc1ccc2nc(/C(C#N)=C/c3ccc(-c4cccc([N+](=O)[O-])c4)o3)[nH]c2c1	–	–	–	–	47
COc1ccc(C(=O)c2cn(Cc3ccc(F)cc3)c3c(F)cc(F)cc3c2=O)cc1	–	–	–	–	–
Cc1cccc(NC(=O)CNC(=O)Cc2ccc3c(c2)OCCO3)c1C	–	–	–	–	–
CC(C)c1cnc2c(c1SCC(=O)N1CCCCC1)c(=O)n(C)c(=O)n2C	–	–	–	–	–
Cc1c(S(=O)(=O)c2cccc(Cl)c2)nnn1-c1cccc(C(F)(F)F)c1	–	–	–	–	–
CCN(CC)CCN(C(=O)c1ccc2ncsc2c1)c1nc2cc3c(cc2s1)OCO3	-45.7	–	–	–	–
Cn1nc(C(F)(F)F)c(-c2ccc(Br)cc2)c1NC(=O)Nc1ccc(F)cc1F	-34	–	–	–	–
SMILES	D1 antag	TRHR PAM	D1 PAM	TRHR agonist	D1 agonist
COCCn1c(SC(C)C(=O)NCC2CCCO2)nc2scc(-c3ccc(F)cc3)c2c1=O (stereo unspecified)	-42	–	–	–	–
CCCCOc1ccc(C(=O)NCC(=O)NCCOc2ccc(C)cc2)cc1	–	32.3	–	–	–
COc1ccc(S(=O)(=O)N2CCCCC2C(=O)O)cc1OC (stereo unspecified)	–	33	–	–	–
Cc1cc(C(=O)COC(=O)C2=NNC(=O)CC2)c(C)n1-c1ccc(OC(F)F)cc1	-34.6	–	–	–	–
CCOc1cccc(NC(=O)c2ccc(S(=O)(=O)N(C)C)cc2)c1	-42.5	–	–	–	–
Cc1cc(Cl)c(OCCOCCN2CCC(C)CC2)c(Br)c1	–	–	–	–	34
O=C(CC1CCCC1)N1CCN(S(=O)(=O)c2ccc(F)cc2)CC1	–	–	·	–	–
Cc1ccc2c(c1)CC(C)N2S(=O)(=O)c1nnc(NC(=O)c2ccccc2F)s1 (stereo unspecified)	–	–	–	–	–
